Screening results as filed in PubChem BioAssay.
DT40 TDP1 no CPT = qHTS for Inhibitors of human tyrosyl-DNA phosphodiesterase 1 (TDP1): qHTS in cells in absence of CPT; DT40 Tdp1-/- hTDP1 cells, no CPT, ATP luminescence, 48 h; 420,000 compounds, 15% hits; Potency, µM (highest dose often 46.2 µM), most hits filed as inhibitors; AID 686978, 2013; also: nearly all actives have a fitted effect of over 55% in size
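Luminescent ATP content (CellTiter-Glo) served as the growth readout. Knockout chicken DT40 cells expressing human TDP1 were exposed to compounds without camptothecin for a minimum 48 hr at 37 °C.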
RORg inh = ROR gamma (mouse) transcription inhibition | Drosophila S2 Gal4-RORgamma UAS-luciferase reporter, 20 h | Potency, µM (highest dose often 53.6 µM), hits mostly inhibitors | 310,000 compounds, 5.4% hits | AID 2551; also: nearly all actives have a fitted effect of over 60% in size
Target sequence (P51450 whole entry, looked up, the tested form may be a part): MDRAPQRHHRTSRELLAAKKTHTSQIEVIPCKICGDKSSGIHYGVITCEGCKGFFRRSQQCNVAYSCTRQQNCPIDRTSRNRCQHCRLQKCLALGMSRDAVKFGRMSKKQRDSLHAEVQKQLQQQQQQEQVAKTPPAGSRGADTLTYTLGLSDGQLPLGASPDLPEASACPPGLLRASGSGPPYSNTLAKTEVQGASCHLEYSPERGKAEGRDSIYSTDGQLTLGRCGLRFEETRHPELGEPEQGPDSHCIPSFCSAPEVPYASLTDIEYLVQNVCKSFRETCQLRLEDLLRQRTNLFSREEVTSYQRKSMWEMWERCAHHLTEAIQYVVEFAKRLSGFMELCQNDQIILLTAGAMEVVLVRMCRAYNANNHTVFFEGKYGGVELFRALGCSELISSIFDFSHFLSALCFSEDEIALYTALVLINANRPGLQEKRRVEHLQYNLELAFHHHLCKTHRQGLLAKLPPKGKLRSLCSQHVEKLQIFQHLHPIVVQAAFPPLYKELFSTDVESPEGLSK
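Drosophila Schneider cells stably carrying a metallothionein-driven Gal4 DBD–ROR gamma fusion and a UAS-Photinus luciferase reporter were exposed to compound for 1 hr, then induced with copper sulfate (700 uM final) for 20 hr at ambient temperature before luminescence reading.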
Gal4-VP16 FLuc = Gal4-VP16 reporter inhibition counter-screen; Potency, µM (titrated, usually from 53.6 µM), most hits filed as inhibitors; Drosophila S2 Gal4-VP16 UAS-luciferase, luminescence, 20 h; 310,000 compounds, 3.5% hits;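 also: Gal4-VP16 expression switched on by copper sulfate through the metallothionein promoter; nearly all actives have a fitted effect of over 50% in size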
LDHA block = LDHA (human) enzyme inhibition; purified LDHA, NADH/diaphorase-resazurin fluorescence; hits give low values; activity change, % (values are at about 110 or 230 µM); 480,000 compounds, 0.15% hits; P00338; AID 1347041; in the data active = activity change below about -30%; inconclusive = mostly about -25% to -30%
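Remaining NADH was detected by diaphorase (0.133 mg/mL) converting 37 µM resazurin to fluorescent resorufin, read at 0 and 20 minutes. The preceding 5-minute room-temperature reaction used 2 nM LDHA, 0.2 mM sodium pyruvate and 0.06 mM NADH at pH 7.4.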
IL1B secr inh = blocks inflammasome-driven IL-1 beta release. 360,000 compounds, 4.7% hits. AID 743279. THP-1 LPS/ATP IL-1B secretion, AlphaLISA, 16 h; hits give low values. activity change, % at 57.5 µM; in the data active = activity change below about -50%; inconclusive = mostly about -30% to -49%
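THP-1 cells pretreated 1 hr with compounds (up to 57.5 uM final), then stimulated with LPS (250 ng/mL final) plus ATP (1.25 mM final); secreted IL-1B measured by AlphaLISA after 16 hr, decreased signal indicating inhibition.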
TDP1 cell CPT = growth inhibition of DT40 Tdp1-/-;hTDP1 cells with camptothecin (screen for TDP1 inhibitors); chicken DT40 Tdp1-/-;hTDP1 cells + 20 nM CPT, ATP luminescence, 48 h; Potency, µM (doses to about 46.2 µM), hits mostly inhibitors; 420,000 compounds, 12% hits; also: nearly all actives have a fitted effect of over 55% in size
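Chicken DT40 Tdp1-/- cells complemented with human TDP1, 400 cells/well, exposed to compounds plus 20 nM camptothecin for at least 48 h at 37 C; viability read as ATP content by CellTiter-Glo luminescence.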
Hits are given with their value; - = inactive; ? = inconclusive; . = no result shown; [ ] = dose if it differs, or a comment. Most compounds without a hit are left out; they make up all but 18% or so of the library. Unless noted, calls follow the shape of the dose curve; as a rule, active = well fitted curve in the direction sought with a large enough effect; inconclusive = small, poorly fitted or top-dose-only effect, or another doubt; inactive = no such curve, though single readings can be large; an effect the other way counts as inactive or inconclusive.

SMILES | DT40 TDP1 no CPT | RORg inh | Gal4-VP16 FLuc | LDHA block | IL1B secr inh | TDP1 cell CPT
COc1ccc(N(C)S(=O)(=O)c2cccc(C(=O)Nc3ccc(-n4cnnn4)cc3)c2)cc1 | 18.4µM | ? | ? | - | - | 18.4µM
O=C(/C=C/c1ccc(-c2c(Cl)cccc2Cl)o1)c1ccc(Cl)cc1 | . | . | . | - | . | .
CCC1CCCCN1C(=O)Cn1cnc2c1c(=O)n(C)c(=O)n2C (stereo unspecified) | . | . | . | - | . | .
O=C(Nc1nc(-c2cccnc2)cs1)c1ccc(S(=O)(=O)N2CCOCC2)cc1 | ? | - | - | - | - | ?
O=C(/C(Br)=C/Nc1cc(Cl)ccc1Cl)C(F)(F)F | 14.6µM | - | - | - | - | 20.6µM
CCCc1cc(=O)oc2cc(OCc3cc(OC)c(OC)c(OC)c3)c(Cl)cc12 | ? | - | - | - | - | ?
COc1cc(/C=C(\C#N)c2nc3ccccc3[nH]2)cc(OC)c1O | 13µM | - | - | - | -60 | 16µM
COc1ccc([C@H]2CC(=O)C=C(c3ccc(OC(F)(F)F)cc3)C2)cc1 | ? | . | . | - | - | ?
CCCC(=O)Oc1ccc2c(=O)c(-c3ccccc3OC)coc2c1 | . | . | . | - | . | .
COc1cc(/C=N/OCC(=O)NC2CCCCC2C)ccc1OCc1ccc(Cl)cc1 (stereo unspecified) | 18.4µM | ? | - | - | ? | 18.4µM
Cc1nc(-c2ccc(CNC(=O)c3ccc4nc[nH]c4c3)cc2)cs1 | . | . | . | - | . | .
Cc1[nH]c2ccccc2c1C(c1ccccn1)N1CCC(C)CC1 (stereo unspecified) | 21µM | - | - | - | -107 | 21µM
Cc1ccc(NS(=O)(=O)c2cccc(C(=O)NCCc3c[nH]c4ccccc34)c2)c(C)c1 | ? | ? | 22µM | - | -78 | ?
CCOC(=O)c1ccc2ncc(C(=O)OCC)c(NCCN3CCOCC3)c2c1 | ? | . | . | - | - | ?
O=C(/C=C\Nc1ccccn1)c1ccc(Cl)cc1 | ? | 7.08µM | 10µM | - | - | ?
Cc1ccc(NC(=O)CSc2nccn2Cc2ccccc2)cc1C | 20.6µM | - | - | - | - | ?
c1csc(CNCCC2CCCC2)c1 | . | . | . | - | . | .
CC(C)(C)CC(=O)N1CCC(C(=O)NCc2cccnc2)CC1 | . | . | . | - | . | .
O=C(/C=C/c1ccc(-c2ccccc2Cl)o1)c1ccccc1Br | . | . | . | - | . | .
COC(C[C@@H]1O[C@@H]1[C@H](O)[C@H](C)OCc1ccccc1)OC | - | - | - | - | - | -
CCc1cc(C(c2ccc(OC)c(OC)c2)N2CCOCC2)c(NC(=O)c2ccccc2)s1 (stereo unspecified) | 21µM | ? | ? | - | -124 | ?
CCCCCCCCN1[C@@H](CC(=O)OC)c2cc(F)ccc2S1(=O)=O | 13µM | . | . | - | - | ?
O=c1/c(=C\c2ccc(O)cc2)sc2n1C(c1ccccc1)C(c1ccccc1)=NN=2 (stereo unspecified) | ? | ? | - | - | -65 | ?
O=C1Nc2ccc(Br)cc2/C1=C/C1CC=CCC1 (stereo unspecified) | ? | ? | ? | - | -99 | 18µM
COc1ccc(Cc2nc3ccc(C(=O)NCCc4ccc(Cl)cc4)cc3o2)cc1 | ? | . | . | - | . | -
SMILES | DT40 TDP1 no CPT | RORg inh | Gal4-VP16 FLuc | LDHA block | IL1B secr inh | TDP1 cell CPT
NCCc1ccc(O)c(O)c1 | 4.6µM | -[10 µM] | - | - | - | 5.2µM
Cc1nnc(N2CCCC(C(=O)Nc3cc(F)ccc3F)C2)c2nn(-c3ccccc3)c(C)c12 (stereo unspecified) | 23µM | - | - | - | - | 13µM
CC(C)C(=O)Nc1ccc(NC(=O)C(Cl)(Cl)Cl)cc1 | . | . | . | - | . | .
O=c1nc(-c2ccccc2)c(-c2ccccc2)n[nH]1 | - | - | - | - | - | -
CCOC(=O)N1CCN(c2ccc(C(F)(F)F)cn2)CC1 | - | - | - | - | - | -
Cc1ccc(NC(=O)C[n+]2cc(-c3ccccc3)n3c2CCC3)cc1 | ? | - | - | - | - | -
NC(N)=NC(N)=Nc1ccccc1Cl | . | . | . | - | . | .
Cc1ccc(-c2nnn(C(C)C(=O)Nc3ccc(C#N)cc3)n2)cc1 (stereo unspecified) | . | . | . | - | . | .
CCS(=O)(=O)NC(C)C(c1cccs1)N1CCN(c2ccc(F)cc2)CC1 (stereo unspecified) | 20.6µM | ? | - | - | - | ?
N#CCOc1ccc2c(=O)c(-c3ccc(Br)cc3)c(C(F)(F)F)oc2c1 | . | . | . | - | . | .
COc1ccc(Cc2noc(CN(C)Cc3ccc(-n4cccn4)cc3)n2)cc1OC | 21µM | - | - | - | - | ?
Cc1ccccc1Cn1c2ccccc2c2cnn(CC(=O)NC3CCC(C)CC3)c(=O)c21 (stereo unspecified) | 18µM | . | . | - | . | 18µM
CC1Cc2ccccc2N1C(=O)CSc1nc(-c2ccccc2)cs1 (stereo unspecified) | 25.9µM | - | - | - | - | ?
COc1ccc(/C=N/O)cc1O | . | . | . | - | . | .
CC1(C)CC(=O)C(C(c2ccc(F)cc2)C2C(=O)CC(C)(C)CC2=O)C(=O)C1 | - | - | - | - | - | -
COC(=O)[C@]1(Cc2ccccc2)N[C@H](CN(C)C(C)=O)[C@@H]2C(=O)N(Cc3ccccc3)C(=O)[C@@H]21 | - | . | . | - | - | -
CN(C)c1ccc(-c2csc(C(O)c3ccccc3)n2)cc1 (stereo unspecified) | ? | . | . | - | - | ?
COc1ccc(OCC(=O)Nc2ccc3c(c2)nc(CN2CCCC2)n3C)cc1 | ? | - | - | - | - | ?
CCCCN(C)CCC(=O)Nc1cccc(Cl)c1 | . | . | . | - | . | .
CCCS(=O)(=O)c1nc(S(=O)(=O)c2ccc(C)cc2)c(NC(C)c2ccccc2)s1 (stereo unspecified) | 10.3µM | . | . | - | . | ?
Cc1ccc(C)c(NC(=S)NCCc2c[nH]c3ccccc23)c1 | 13µM | 1.3µM | 11µM | - | -58 | ?
CC(=O)C1=C(C)NC(SCC(=O)c2cc(Cl)ccc2Cl)=C(C#N)C1c1ccco1 (stereo unspecified) | ? | 6.3µM | 3.5µM | - | ? | ?
CC(C)(C)C(=O)CSc1nc2ccsc2c(=O)n1Cc1ccccc1Cl | 14.6µM | . | . | - | . | 20.6µM
Cc1oc(-c2ccc(Cl)cc2)nc1CN1CCCC(C(=O)NCCCN2CCOCC2)C1 (stereo unspecified) | 23µM | - | - | - | - | -
